# Assay results taken from PubChem BioAssay (NCI).
# The panel holds about 83,000 compounds, 20% with a hit somewhere; the sample as a whole holds those more often.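 Each cell line was grown in a 96-well plate and treated with one concentration of compound for 48 hours. Values below 10 were considered active.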 Unmarked numbers belong to inactive results. Active and inactive are the calls of the source.
# Test system: BT-549 breast
# Assay: NCI-60 one-dose screen, 48 h (100 = growth as untreated, 0 = no growth, -100 = all killed)
# Conditions: 10 µM unless noted
# Method: Growth inhibition of the BT-549 human tumor cell line is measured as a screen for anti-cancer activity. Cells are grown in 96 well plates and exposed to the test compound for 48 hours. Compounds are tested at a single concentration, which is 10^-5 M for most compounds. The reported endpoint is percent growth (GI% or GIPRCNT), where numbers from 0 - 100% represent growth inhibition, and numbers from -100% - 0 represent cell death. For example, a value of 40 represents 60% growth inhibition. A value of 0 means no net growth occurred over the course of the experiment. A value of -40 indicates 40% of cells at the beginning of the experiment died by the end of the experiment. A value of -100 means all cells are dead at the end of the experiment.
# NCI-60 Human Tumor Cell Lines Screen was performed using the standard one-dose NCI protocol, which is described in more detail at https://dtp.cancer.gov/discovery_development/nci-60/default.htm.
# Compounds with GIPRCNT values below 10 were considered active. Activity score was based on GIPRCNT using the following formula: […]
# Score is 0 for GIPRCNT values of 100 or above, 50 for GIPRCNT values of 0, and 100 for GIPRCNT values of -100.
row,Compound,growth
1,O=C(c1ccccc1)N(CCCl)C(=O)N(CCCl)C(=O)c1ccccc1,100%
2,O=C(c1ccc(O)c(Br)c1)c1ccc(O)c(Br)c1,100%
3,Nc1nc(N)c2cc(Sc3cccc(C(F)(F)F)c3)ccc2n1,50.3%
4,CCN(CC)CCNc1ccc([N+](=O)[O-])c2sc3ccccc3c(=O)c12,72%
5,C[n+]1ccccc1C[n+]1ccccc1,108%
6,CC1(C)CCCC2=C1C(=O)N(SC(Cl)(Cl)Cl)C2=O,95.8%
7,O=C1C=C(Cl)C(=O)c2ccccc21,98.3%
8,N#CC(I)CS(=O)(=O)c1ccccc1 (stereo not given),97%
9,CCCCCCCCCCCC[n+]1ccccc1 (tested in a mixture with another compound),-57.6% (active)
10,S=C(SSC(=S)N1CCOCC1)N1CCOCC1,141%
11,COc1cc(/C=C2\SC(=S)N(/C=C/c3nc4ccccc4[nH]c3=O)C2=O)cc(OC)c1OC,80.8%
12,Cc1cc(=O)oc2cc(O)cc(O)c12,101%
13,CCCCCCCCCCCC[N+]1(CCCCCCCCCCCC)CCCC(C)C1 (stereo not given),-72.2% (active)
14,O=C(/C=C/c1ccccc1)c1ccccc1O,70.5%
15,CCCCC(C=O)(C=C=C(C)C)CC (stereo not given),103%
16,O=C(/C(Cl)=N/O)c1ccc(-c2ccccc2)cc1,94.7%
17,CC(C)(C)CC(C)(C)c1ccc(OCCOCCSC(=N)N)cc1,28%
18,CCc1oc2ccccc2c1C(=O)c1cc(Br)c(O)c(Br)c1,35.4%
19,Oc1c(C(Nc2ccccc2)c2ccccc2)ccc2cccnc12 (stereo not given),49.8%
20,CCOC(=O)c1[nH]c(C#N)c(C(=O)OCC)c1C,109%

row,Compound,growth
1,CCC(=O)c1cc([N+](=O)[O-])c(Br)s1,108%
2,O=C(c1ccccc1)C(Br)C(Br)c1ccccc1 (stereo not given),101%
3,CCOC(=O)C1=NN(c2ccccc2)C(=O)/C1=C\N1C(=O)/C(=C/c2cccc(O)c2)SC1=S,97%
4,Nc1ccc(-c2ccc(N)c(S(=O)(=O)O)c2)cc1S(=O)(=O)O,113%
5,CCOC(=O)C1=C(C(=O)c2ccccc2)C(c2cccc([N+](=O)[O-])c2)C(C(=O)c2ccccc2)=C(C(=O)OCC)N1,89.9%
6,COc1ccc2nc3cc(Cl)ccc3c(NCCCCCN3CCCCC3)c2c1,19%
7,CCC1C[N+]2=C(c3cc(OC)c(OC)cc3CC2)c2c1cc1n2CCc2cc(OC)c(OC)cc2-1 (stereo not given),26.7%
8,CCC[CH2][Sn]1([CH2]CCC)[O]C2C(CO)OC(n3ccc(N)nc3=O)C2[O]1 (stereo not given),-85.2% (active)
9,N#Cc1c2ccccc2nc2ccccc12,114%
10,O=C1C=CC(=O)c2c(O)c(CO)c(CO)c(O)c21,97%
11,Oc1cc(Cl)ccc1Cc1ccc(Cl)cc1O,33.9%
12,CC(C)(C)c1ccc(O)c(Br)c1,102%
13,N#CC1c2ccccc2C=CN1C(=O)CCCl (stereo not given),92.1%
14,CCOc1cc(F)c([N+](=O)[O-])cc1[N+](=O)[O-],87.3%
15,CCOC(=O)C1(C)CCCC1N (stereo not given),116%
16,C/C(=N/NC(N)=S)c1ccc(C)cc1,105%
17,COc1ccc2c(c1)c(CC(=O)O)c(C)n2C(=O)c1ccc(Cl)cc1,66.9%
18,COC(=O)c1cc([N+](=O)[O-])cc([N+](=O)[O-])c1Cl,117%
19,Cc1cc(N/N=C/c2ccccn2)nc2ccccc12,15.1%
20,Nc1nc(-c2ccccc2)nc(N)c1N=O,56.3%
